Assay results as given in PubChem BioAssay.

The molecules below were run against Torsin-1A-interacting protein 2 (Homo sapiens) (UniProt Q8NFQ8) (assay: small molecules binding lysate-expressed LULL1 – cell lysate, human LULL1 lysate, 635/667 nm fluorescence, primary screen (AID 1092;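 also: probe is lysate of COS7 cells overexpressing human LULL1; score merges per-feature 667 nm fluorescence with signal-to-noise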)). Conditions: small-molecule microarray, hLULL1 lysate binding, 635 nm fluorescence; higher = more signal.
Torsin-1A-interacting protein 2 (Homo sapiens), sequence (Q8NFQ8 whole entry, looked up): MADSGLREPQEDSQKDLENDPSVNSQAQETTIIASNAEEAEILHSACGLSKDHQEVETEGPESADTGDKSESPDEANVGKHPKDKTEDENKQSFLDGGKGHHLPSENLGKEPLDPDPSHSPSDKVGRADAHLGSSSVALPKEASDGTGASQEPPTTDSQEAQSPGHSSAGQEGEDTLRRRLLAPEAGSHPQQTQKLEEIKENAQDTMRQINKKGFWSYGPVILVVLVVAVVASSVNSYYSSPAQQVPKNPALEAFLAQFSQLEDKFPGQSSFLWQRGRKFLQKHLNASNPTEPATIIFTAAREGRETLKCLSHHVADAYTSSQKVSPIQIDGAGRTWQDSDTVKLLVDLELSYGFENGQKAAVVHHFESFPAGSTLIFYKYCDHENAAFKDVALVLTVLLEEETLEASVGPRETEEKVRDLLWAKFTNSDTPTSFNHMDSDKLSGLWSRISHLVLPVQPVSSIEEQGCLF
For `COc1cc(NN2C(C(O)c3ccc(I)cc3)C=CC3C(=O)N(c4ccccc4)C(=O)C32)cc(OC)c1OC` (stereo unspecified), the composite z-score was 3.56. With `CN(C)CCCC[C@@H]1NC(=O)[C@@H]2C[C@H](C(=O)O)[C@H](c3cccc(OCCO)c3)N2C1=O` the composite z-score was 1.31. Work on `CN1C(=O)C2C=CC(C(O)c3cc(C(F)(F)F)cc(C(F)(F)F)c3)N(Nc3ccccc3)C2C1=O` (stereo unspecified) yielded a composite z-score of 3.85. Molecule `C=C(/C(=C/C[C@H](OC(=O)c1ccncc1)c1ccccc1OCCO)c1cnc2ccccc2c1)C(C)C` has a composite z-score of 2.27. In the case of `COC(=O)[C@@]1(Cc2ccccc2CN=[N+]=[N-])N=C(c2ccc(OCCCO)cc2)O[C@H]1c1ccccc1`, the composite z-score is reported as 1.94. In the case of `C=CCC(OC(C)=O)[C@@H]1[C@@H](N(Cc2cccc3ccccc23)C(=O)c2ccc(-c3ccccc3)cc2)c2cc(OCCCO)ccc2N1C(=O)c1ccc(-c2ccccc2)cc1` (stereo partly specified), the composite z-score is reported as 0.549. `COC(=O)[C@@]1(Cc2ccc(F)cc2)[C@H]2c3cc(C(=O)N(C)C)n(Cc4c(CO)[nH]cc(C)c4=O)c3C[C@H]2CN1C(=O)c1ccccc1` showed a composite z-score of 1.63. `CN(C)C(=O)[C@]1(CCS(=O)(=O)c2ccccc2)N=C(c2ccc(OCCCO)cc2)O[C@@H]1c1ccccc1` gave a composite z-score of 3.57. `CC(C)OC(=O)CC(=O)CC(O)c1ccc([N+](=O)[O-])cc1` (stereo unspecified) gave a composite z-score of 1.27. With `CCN(CC)c1ccc(N2CC=CC34O[C@@H]5/C=C\CCC(C)OC(=O)C5[C@H]3C(=O)N(C(C)CO)[C@@H]4C2=O)cc1` (stereo partly specified) the composite z-score was -0.139. `Cc1ccc(C(C)CC(O)C2C=CC3C(=O)N(c4ccccc4)C(=O)C3N2Nc2ccc(C#N)cc2)o1` (stereo unspecified) was tested, and the composite z-score was 3.46. Molecule `Cc1ccc(F)cc1S(=O)(=O)N[C@@H]1CCN(Cc2cccc3[nH]ccc23)C1` has a composite z-score of -0.466. Molecule `O=C1C2C=CC(C(O)c3ccco3)N(Nc3ccccc3)C2C(=O)N1c1ccccc1` (stereo unspecified) has a composite z-score of 1.13. For `CCOC(=O)C1=CCC(c2ccco2)N(S(=O)(=O)c2ccc(C)cc2)C1` (stereo unspecified), the composite z-score was 2.62. `O=C(NCCN1CCOCC1)[C@@H]1c2ccccc2C(=O)N(Cc2ccccc2)[C@H]1c1ccc(CO)cc1` was tested, and the composite z-score was 0.0893. `CCOC(=O)C1=C[C@@H](c2ccccc2)N(S(=O)(=O)c2ccc(C)cc2)[C@H]1c1ccccc1` gave a composite z-score of 0.91. In the case of `COCCOC(=O)N1C(=O)[C@@]2(c3cc(C#Cc4ccc(OC)cc4)ccc31)[C@H](c1ccc(OCCO)cc1)N1[C@H](c3ccccc3)[C@H](c3ccccc3)OC(=O)[C@H]1[C@@H]2C(=O)Nc1nc2ccccc2s1`, the composite z-score is reported as 2.2. `[N-]=[N+]=Nc1ccccc1C[C@]1(C(=O)O)N=C(c2ccc(OCCCO)cc2)O[C@H]1c1ccccc1N=[N+]=[N-]` was tested, and the composite z-score was 3.05. `CC=CC(O)C1C=CC2C(=O)NC(=O)C2N1Nc1ccccn1` (stereo unspecified) was tested, and the composite z-score was 0.871. `CCOC(=O)C1=C[C@@H](C(C)(C)C)N(S(=O)(=O)c2ccc(C)cc2)[C@H]1c1ccccc1` gave a composite z-score of 0.928. For `COC(=O)[C@@]1(Cc2ccc(F)cc2)[C@H]2c3cc(C(=O)N4CCCC4)n(CC4CC4)c3C[C@H]2CN1C(=O)c1ccccc1`, the composite z-score was 3.32. For `CO[C@H]1O[C@H](CO)[C@@H](OC(=O)Nc2ccc(C#N)cc2)[C@@H]2OC(=O)[C@H](Cc3cccc(Br)c3)C/C=C/C[C@@H](Cc3cccc(Br)c3)C(=O)O[C@@H]12`, the composite z-score was 1.26. For `COC(=O)[C@@]1(Cc2ccccc2)[C@H]2c3cc(C(=O)N(C)C)n(CCn4cc([N+](=O)[O-])nc4C)c3C[C@H]2CN1C(=O)c1ccccc1`, the composite z-score was 3.63. For `Cc1ccc(N2C(=O)c3ccccc3[C@](C)(C(=O)NCc3ccccc3)[C@@H]2c2ccc(CO)cc2)nc1`, the composite z-score was 0.945. With `COC(=O)[C@@]1(Cc2ccc(F)cc2)[C@H]2c3cc(C(=O)N4CCCC4)n(C)c3C[C@H]2CN1C(=O)c1ccccc1` the composite z-score was 3.25. `CC(C)C(=C=CC[C@@H](O)c1cccc(OCCO)c1)C[C@@H](O)c1ccccn1` gave a composite z-score of 1.26. With `O=C(O)[C@H]1C[C@H]2C(=O)N[C@@H](Cc3ccccc3)C(=O)N2[C@H]1c1cccc(OCCO)c1` the composite z-score was 2.14. Work on `COc1ccc([Si](C)(C)[C@@H]2[C@@H](CC(=O)N3Cc4ccccc4C[C@H]3CO)O[C@]3(C(=O)N(Cc4ccc(N5CCC5=O)cc4)c4ccccc43)[C@H]2C)cc1` yielded a composite z-score of 2.77. In the case of `Cc1ccc([C@H]2C(C(=O)O)=C[C@@H](C(C)(C)C)N2S(=O)(=O)c2ccc(C)cc2)cc1`, the composite z-score is reported as 3.25. `CN1C(=O)[C@@]2(Cc3ccccc3)N=C(c3ccc(OCCCO)cc3)O[C@H]2c2ccccc21` gave a composite z-score of 2.94. Work on `COCCCNC(=O)[C@@]1(Sc2ccc(C)cc2)CC(=O)N(C(C)C)[C@@H]1c1ccc(CO)cc1I` yielded a composite z-score of 2.53.
